Laboratory results taken from the supplement of paper PMC11732987, “Enantioselective OTUD7B fragment discovery through chemoproteomics screening and high-throughput optimisation” (Communications Chemistry, 2025).

Tests used:
Assay in all cases: log2 ratio of Biotin-Ahx-Ub-VS probe labelling (fragment/DMSO); higher = less target engagement (more negative = stronger competition), active = hit call of the paper (q ≤ 0.05, log2 ratio ≤ -1)
Details in all cases: compound concentration: 200 uM; treatment time: 3 h
[1] = target: T1, USP42 (UniProt Q9H9J4)
T1 sequence (whole entry): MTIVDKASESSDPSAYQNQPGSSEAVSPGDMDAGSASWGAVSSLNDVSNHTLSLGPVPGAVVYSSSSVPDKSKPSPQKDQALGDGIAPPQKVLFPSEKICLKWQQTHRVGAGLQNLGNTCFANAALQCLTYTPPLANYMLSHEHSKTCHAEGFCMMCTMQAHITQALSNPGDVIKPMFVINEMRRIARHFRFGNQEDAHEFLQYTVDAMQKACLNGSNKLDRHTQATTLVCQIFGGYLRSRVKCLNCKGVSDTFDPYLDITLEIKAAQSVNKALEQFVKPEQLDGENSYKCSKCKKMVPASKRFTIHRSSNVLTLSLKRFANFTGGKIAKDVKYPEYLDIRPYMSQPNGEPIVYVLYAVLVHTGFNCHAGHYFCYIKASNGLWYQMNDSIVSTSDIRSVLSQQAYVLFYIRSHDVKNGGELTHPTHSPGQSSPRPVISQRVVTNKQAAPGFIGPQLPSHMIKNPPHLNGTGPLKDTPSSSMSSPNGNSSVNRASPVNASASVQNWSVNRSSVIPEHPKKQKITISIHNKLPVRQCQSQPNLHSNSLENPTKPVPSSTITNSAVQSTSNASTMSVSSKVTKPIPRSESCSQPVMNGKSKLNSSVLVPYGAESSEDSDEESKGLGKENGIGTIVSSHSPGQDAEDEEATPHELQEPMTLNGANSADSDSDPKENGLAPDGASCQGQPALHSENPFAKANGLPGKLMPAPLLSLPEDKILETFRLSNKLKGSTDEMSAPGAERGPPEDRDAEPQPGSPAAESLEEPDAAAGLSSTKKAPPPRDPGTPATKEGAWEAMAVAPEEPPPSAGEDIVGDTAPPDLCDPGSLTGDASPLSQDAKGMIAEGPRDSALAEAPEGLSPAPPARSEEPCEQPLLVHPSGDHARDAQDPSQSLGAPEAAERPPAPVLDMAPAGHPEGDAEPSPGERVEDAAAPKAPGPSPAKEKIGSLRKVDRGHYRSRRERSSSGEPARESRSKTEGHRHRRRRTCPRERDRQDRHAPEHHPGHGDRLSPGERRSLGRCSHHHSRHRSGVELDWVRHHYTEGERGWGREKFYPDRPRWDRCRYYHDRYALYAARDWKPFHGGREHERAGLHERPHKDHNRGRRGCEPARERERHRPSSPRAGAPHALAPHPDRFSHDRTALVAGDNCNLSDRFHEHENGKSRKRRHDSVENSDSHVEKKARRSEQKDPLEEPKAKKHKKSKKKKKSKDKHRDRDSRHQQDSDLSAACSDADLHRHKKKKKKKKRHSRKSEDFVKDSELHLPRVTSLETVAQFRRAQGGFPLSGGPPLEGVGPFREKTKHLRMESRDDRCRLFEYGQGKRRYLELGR
Summary of the method: (§1)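 Triplicate samples of HEK293T lysate, 495 µg each, received fragment at 200 µM or vehicle for 3 h, followed by Biotin-Ahx-Ub-VS (0.5 µM final) for 1 h. After NeutrAvidin enrichment of labelled DUBs and LysC/trypsin digestion, peptides were run by diaPASEF LC-MS/MS. The values are average log2 fragment/vehicle ratios from global-median-normalised Spectronaut label-free quantities, tested by unpaired t-test on proteins having ≥2 unique peptides.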

[2] = target: USP46 (UniProt P62068)
Summary of the method: as §1

[3] = target: T2, USP47 (UniProt Q96K76)
T2 sequence (whole entry): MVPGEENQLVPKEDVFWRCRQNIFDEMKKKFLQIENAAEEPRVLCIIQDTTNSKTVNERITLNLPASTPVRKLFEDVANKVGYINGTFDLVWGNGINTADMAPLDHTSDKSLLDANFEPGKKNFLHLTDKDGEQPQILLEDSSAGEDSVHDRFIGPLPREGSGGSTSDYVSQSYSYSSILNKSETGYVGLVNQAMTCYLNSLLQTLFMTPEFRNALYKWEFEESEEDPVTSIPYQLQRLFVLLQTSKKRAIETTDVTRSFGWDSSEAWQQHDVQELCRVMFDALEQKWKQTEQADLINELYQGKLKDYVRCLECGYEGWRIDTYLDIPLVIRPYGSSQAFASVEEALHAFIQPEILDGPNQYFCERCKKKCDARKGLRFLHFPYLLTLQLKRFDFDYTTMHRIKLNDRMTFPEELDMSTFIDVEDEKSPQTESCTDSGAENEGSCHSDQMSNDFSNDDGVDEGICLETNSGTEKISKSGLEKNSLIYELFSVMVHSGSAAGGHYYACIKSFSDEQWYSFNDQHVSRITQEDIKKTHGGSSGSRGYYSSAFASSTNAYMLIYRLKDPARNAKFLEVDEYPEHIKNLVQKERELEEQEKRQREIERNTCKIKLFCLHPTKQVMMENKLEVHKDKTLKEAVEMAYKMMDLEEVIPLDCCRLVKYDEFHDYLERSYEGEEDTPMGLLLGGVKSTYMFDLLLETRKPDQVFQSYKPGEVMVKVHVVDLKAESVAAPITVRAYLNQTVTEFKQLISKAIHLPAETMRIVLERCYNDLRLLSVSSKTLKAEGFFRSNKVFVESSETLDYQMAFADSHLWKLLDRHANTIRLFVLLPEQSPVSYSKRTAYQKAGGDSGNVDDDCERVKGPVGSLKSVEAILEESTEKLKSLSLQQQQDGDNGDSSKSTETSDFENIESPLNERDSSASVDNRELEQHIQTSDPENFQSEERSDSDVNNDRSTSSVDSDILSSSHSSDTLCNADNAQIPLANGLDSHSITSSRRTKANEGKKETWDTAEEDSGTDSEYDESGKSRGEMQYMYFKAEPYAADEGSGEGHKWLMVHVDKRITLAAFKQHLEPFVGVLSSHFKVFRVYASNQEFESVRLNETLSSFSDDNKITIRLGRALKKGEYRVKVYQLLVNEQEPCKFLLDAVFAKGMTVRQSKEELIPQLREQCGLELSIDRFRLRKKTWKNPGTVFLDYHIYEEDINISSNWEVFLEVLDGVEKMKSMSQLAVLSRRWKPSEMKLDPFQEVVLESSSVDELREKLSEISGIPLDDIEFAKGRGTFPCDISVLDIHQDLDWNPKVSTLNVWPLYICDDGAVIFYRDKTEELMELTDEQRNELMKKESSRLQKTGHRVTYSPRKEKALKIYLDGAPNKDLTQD
Summary of the method: as §1

[4] = target: T3, USP48 (UniProt Q86UV5)
T3 sequence (whole entry): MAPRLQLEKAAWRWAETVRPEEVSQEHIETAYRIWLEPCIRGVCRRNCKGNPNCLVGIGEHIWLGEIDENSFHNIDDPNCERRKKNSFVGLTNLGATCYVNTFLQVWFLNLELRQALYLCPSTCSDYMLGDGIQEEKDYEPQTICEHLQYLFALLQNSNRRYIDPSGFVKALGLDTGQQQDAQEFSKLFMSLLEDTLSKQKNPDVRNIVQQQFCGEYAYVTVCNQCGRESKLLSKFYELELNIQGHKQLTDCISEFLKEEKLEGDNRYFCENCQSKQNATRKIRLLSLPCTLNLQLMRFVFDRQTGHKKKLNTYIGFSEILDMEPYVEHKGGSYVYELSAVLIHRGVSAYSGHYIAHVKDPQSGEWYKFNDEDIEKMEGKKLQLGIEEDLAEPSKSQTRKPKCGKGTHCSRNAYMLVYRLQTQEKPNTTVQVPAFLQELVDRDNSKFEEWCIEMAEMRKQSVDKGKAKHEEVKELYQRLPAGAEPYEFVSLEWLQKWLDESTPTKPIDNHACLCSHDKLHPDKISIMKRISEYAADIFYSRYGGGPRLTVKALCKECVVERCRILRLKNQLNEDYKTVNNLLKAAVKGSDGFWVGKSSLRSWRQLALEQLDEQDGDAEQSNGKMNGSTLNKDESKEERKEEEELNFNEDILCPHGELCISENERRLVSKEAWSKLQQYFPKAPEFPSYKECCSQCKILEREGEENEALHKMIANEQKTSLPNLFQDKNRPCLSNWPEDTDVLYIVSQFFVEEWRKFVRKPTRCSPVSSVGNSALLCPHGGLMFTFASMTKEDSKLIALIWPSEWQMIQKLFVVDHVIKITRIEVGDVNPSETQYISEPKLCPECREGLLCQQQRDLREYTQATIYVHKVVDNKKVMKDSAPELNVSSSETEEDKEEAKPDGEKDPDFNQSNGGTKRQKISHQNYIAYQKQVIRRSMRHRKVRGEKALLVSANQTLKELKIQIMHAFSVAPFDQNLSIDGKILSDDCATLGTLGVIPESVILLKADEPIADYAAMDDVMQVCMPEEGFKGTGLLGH
Summary of the method: as §1

[5] = target: T4, USP5 (UniProt P45974)
T4 sequence (whole entry): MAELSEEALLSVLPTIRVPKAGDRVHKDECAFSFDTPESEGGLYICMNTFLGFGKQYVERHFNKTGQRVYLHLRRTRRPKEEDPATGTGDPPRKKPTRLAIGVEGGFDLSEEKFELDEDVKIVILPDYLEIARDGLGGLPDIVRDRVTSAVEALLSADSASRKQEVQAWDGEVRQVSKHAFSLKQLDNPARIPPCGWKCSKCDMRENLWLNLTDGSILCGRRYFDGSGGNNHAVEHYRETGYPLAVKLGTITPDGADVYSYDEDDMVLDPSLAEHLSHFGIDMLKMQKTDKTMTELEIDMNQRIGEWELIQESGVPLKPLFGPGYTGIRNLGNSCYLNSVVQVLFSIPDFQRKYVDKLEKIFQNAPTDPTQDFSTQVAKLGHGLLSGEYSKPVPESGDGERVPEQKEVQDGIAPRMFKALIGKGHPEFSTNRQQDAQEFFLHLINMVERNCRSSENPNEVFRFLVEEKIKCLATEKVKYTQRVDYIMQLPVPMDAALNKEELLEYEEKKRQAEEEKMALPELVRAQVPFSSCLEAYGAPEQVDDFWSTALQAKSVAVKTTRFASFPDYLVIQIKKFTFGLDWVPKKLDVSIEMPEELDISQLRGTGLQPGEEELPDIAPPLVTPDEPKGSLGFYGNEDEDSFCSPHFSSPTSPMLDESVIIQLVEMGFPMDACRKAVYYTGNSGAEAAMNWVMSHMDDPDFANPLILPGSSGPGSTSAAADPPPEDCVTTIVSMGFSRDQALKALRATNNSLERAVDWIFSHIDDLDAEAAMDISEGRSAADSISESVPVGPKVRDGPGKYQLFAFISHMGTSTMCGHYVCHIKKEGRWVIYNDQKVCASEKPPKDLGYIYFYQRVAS
Summary of the method: as §1

[6] = target: USP54 (UniProt Q70EL1)
Summary of the method: as §1

[7] = target: USP7 (UniProt Q93009)
Summary of the method: as §1

[8] = target: T5, USP8 (UniProt P40818)
T5 sequence (whole entry): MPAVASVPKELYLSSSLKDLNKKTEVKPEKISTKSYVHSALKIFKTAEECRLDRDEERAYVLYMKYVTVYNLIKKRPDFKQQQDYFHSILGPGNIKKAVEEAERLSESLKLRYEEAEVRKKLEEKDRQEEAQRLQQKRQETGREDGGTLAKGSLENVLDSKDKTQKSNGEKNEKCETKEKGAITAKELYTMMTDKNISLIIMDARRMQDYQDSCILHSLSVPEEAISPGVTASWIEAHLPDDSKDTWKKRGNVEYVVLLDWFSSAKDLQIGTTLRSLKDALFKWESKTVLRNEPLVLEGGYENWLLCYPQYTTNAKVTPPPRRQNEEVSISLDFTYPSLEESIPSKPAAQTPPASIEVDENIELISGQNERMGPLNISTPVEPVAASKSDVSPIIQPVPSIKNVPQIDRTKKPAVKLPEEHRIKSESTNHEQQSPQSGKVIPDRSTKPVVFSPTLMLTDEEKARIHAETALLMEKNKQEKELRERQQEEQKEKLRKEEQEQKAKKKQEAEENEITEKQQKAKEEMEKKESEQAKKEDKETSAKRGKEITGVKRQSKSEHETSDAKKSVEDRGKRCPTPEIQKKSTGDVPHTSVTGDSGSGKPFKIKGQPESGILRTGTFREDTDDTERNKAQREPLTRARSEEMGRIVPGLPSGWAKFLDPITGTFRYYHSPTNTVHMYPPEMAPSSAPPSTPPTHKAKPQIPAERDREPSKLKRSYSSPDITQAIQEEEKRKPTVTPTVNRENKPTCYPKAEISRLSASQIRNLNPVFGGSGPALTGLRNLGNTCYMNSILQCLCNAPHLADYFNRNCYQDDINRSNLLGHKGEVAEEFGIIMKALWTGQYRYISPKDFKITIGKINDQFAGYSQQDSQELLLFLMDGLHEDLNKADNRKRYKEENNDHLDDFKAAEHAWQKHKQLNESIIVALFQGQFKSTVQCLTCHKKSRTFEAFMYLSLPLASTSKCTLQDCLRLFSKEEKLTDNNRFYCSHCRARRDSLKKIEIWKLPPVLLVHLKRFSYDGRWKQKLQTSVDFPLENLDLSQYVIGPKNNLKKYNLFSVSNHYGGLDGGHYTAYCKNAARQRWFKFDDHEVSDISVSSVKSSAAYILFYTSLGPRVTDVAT
Summary of the method: as §1

[9] = target: USP9X (UniProt Q93008)
Summary of the method: as §1

[10] = target: UniProt O00487
Summary of the method: as §1

Measured: log2 ratio of Biotin-Ahx-Ub-VS probe labelling

Sequence of UniProt O00487 (O00487 whole entry): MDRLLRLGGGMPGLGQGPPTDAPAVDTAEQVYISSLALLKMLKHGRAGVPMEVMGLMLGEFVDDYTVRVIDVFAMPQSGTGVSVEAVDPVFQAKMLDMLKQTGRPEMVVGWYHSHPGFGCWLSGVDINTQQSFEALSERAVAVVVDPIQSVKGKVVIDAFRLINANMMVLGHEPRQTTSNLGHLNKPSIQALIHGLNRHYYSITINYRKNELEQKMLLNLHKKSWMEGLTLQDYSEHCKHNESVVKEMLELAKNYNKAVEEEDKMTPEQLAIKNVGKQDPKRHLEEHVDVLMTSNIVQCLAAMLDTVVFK
Sequence of USP7 (Q93009 whole entry, looked up): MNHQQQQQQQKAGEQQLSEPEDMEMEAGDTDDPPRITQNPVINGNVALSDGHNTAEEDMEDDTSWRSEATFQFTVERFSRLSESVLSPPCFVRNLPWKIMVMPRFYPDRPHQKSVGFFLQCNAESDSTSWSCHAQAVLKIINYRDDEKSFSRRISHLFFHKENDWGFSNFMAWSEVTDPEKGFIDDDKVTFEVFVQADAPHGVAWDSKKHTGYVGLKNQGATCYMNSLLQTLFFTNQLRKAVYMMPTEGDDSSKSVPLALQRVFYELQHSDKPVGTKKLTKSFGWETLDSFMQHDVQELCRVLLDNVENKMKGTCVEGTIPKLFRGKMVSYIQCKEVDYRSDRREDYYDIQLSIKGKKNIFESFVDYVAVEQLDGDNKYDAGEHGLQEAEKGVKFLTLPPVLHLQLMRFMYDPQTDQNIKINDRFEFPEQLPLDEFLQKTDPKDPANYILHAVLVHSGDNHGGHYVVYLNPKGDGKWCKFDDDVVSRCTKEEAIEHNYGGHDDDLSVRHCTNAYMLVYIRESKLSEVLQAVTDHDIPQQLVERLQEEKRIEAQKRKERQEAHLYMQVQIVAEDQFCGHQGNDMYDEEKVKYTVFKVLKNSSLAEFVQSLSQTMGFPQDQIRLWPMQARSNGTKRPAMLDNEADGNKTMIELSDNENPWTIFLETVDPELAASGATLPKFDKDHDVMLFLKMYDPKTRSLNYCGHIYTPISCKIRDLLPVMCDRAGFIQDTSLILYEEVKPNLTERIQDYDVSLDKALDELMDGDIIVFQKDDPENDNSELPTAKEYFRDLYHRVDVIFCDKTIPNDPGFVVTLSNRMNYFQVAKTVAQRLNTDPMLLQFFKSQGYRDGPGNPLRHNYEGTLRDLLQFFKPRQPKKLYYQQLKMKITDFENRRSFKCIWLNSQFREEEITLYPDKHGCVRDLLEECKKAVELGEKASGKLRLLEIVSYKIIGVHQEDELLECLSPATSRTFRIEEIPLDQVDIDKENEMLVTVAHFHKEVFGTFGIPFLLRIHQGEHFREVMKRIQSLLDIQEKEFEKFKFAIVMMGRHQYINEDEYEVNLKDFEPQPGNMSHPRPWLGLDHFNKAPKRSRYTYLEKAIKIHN
Sequence of USP46 (P62068 whole entry): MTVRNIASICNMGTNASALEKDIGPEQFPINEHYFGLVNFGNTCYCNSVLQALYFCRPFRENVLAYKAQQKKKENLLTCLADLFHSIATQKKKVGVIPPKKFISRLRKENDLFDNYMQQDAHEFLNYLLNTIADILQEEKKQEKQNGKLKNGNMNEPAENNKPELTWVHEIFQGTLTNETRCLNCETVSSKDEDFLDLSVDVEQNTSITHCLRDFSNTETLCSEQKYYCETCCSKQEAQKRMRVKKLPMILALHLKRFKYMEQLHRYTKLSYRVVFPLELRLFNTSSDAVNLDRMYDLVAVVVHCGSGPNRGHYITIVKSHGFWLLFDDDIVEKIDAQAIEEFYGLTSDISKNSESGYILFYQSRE
Sequence of USP9X (Q93008 whole entry): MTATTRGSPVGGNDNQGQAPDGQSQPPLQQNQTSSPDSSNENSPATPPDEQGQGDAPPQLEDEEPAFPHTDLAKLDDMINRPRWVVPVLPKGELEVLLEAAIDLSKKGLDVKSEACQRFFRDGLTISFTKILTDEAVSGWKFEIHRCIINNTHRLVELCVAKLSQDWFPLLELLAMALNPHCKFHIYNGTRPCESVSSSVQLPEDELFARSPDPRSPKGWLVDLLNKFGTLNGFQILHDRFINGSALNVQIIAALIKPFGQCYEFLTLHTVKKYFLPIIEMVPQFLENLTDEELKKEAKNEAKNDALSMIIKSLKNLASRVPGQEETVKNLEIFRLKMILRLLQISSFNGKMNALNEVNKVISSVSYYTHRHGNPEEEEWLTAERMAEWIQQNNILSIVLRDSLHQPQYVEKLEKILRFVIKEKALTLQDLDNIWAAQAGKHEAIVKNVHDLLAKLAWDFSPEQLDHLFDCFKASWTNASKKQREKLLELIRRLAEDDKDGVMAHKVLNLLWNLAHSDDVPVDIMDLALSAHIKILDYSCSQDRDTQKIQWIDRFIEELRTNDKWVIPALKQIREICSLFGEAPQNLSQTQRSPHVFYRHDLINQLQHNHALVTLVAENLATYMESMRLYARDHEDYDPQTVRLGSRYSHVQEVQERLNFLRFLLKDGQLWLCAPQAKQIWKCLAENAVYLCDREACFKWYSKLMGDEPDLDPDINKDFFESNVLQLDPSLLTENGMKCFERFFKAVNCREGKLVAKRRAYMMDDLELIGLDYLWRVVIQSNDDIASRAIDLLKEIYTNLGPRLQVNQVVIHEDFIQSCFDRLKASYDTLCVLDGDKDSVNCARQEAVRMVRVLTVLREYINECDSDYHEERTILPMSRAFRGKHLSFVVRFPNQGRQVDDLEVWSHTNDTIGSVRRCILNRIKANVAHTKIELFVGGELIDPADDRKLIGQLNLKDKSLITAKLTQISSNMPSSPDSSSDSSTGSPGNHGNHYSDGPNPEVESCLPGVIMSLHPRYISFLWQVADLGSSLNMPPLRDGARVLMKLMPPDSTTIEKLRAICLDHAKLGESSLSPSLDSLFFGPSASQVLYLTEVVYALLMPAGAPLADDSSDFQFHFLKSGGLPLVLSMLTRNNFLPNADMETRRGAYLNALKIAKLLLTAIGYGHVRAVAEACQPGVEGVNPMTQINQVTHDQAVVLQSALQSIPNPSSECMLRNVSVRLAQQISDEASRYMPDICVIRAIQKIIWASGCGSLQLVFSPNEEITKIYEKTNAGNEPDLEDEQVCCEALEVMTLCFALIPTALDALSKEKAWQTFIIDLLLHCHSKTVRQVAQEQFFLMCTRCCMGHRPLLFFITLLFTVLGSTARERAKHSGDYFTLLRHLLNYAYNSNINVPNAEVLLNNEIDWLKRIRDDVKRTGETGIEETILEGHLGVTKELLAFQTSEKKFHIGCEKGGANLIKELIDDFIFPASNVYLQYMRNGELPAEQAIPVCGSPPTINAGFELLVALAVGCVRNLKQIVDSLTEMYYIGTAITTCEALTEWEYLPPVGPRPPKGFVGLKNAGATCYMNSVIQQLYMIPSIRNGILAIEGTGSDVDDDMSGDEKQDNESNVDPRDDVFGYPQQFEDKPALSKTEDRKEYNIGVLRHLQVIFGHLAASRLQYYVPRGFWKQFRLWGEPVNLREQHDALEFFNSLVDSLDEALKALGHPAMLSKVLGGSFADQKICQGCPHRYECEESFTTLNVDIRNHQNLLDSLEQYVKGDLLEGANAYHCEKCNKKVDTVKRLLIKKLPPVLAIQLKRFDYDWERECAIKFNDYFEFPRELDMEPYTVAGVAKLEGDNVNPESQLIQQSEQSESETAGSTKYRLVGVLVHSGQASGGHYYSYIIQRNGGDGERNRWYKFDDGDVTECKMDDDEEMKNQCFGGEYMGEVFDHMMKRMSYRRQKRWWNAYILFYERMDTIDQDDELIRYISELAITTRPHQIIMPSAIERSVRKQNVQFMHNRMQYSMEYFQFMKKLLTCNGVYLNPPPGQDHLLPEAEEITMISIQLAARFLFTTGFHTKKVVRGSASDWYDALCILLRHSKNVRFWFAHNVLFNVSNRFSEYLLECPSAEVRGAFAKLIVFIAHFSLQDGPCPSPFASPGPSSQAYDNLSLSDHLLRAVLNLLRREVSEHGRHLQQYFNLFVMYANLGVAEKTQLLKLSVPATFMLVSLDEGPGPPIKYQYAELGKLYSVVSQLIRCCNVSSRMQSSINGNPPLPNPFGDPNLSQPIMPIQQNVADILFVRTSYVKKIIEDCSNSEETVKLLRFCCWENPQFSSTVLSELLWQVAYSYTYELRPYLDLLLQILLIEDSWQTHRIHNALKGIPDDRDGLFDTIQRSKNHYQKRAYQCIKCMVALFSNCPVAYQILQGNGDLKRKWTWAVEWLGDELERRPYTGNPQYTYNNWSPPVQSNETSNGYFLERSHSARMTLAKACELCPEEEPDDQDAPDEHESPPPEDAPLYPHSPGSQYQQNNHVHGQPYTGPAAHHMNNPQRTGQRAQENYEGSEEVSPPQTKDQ

O=C(CCl)NCc1ccc(N2CCOCC2)c(F)c1
inactive: [1] 0.396 | [2] 0.00295 | [3] 0.00631 | [4] 0.132 | [5] 0.372 | [6] 0.657 | [7] -0.046 | [8] 0.129 | [9] -0.078 | [10] 0.0665
